Laboratory results reported in PubChem BioAssay (NCATS).
Inconclusive results are not listed. Active and inactive are the calls of the source. The call rests on the fitted dose curve; in most records, active means well fitted inhibition curve with a large enough effect; inconclusive means small, poorly fitted or top-dose-only effect; inactive means no such curve, though single readings can be large or run the other way.

Assay: Primary qHTS for small molecule stabilizers of the endoplasmic reticulum resident proteome: Secreted ER Calcium Modulated Protein (SERCaMP) assay (AID 1508630)
Conditions: SH-SY5Y GLuc-SERCaMP (Gaussia luciferase released on ER calcium loss) secretion, thapsigargin, luminescence; series mostly up to 38.4 µM
Outline: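 The SH-SY5Y reporter protocol was run at 3 concentrations up to 38.3 uM (primary) or 11 concentrations (follow-up): 16 h compound, 100 nM thapsigargin for 4 h, then extracellular luciferase luminescence.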

Row | SMILES | outcome
1 | O=c1[nH]c(=O)n([C@H]2C[C@@H](O)[C@@H](CO)O2)cc1F | inactive
2 | COC(=O)[C@@H]1CC2=CC(=O)CC[C@]2(C)[C@@]23O[C@@H]2C[C@@]2(C)[C@H](CC[C@@]24CCC(=O)O4)[C@@H]13 | inactive
3 | COc1cccc2c1C(=O)c1c(O)c3c(c(O)c1C2=O)C[C@@](O)(C(=O)CO)C[C@H]3O[C@H]1C[C@H](N)[C@H](O)[C@H](C)O1 | inactive
4 | COc1cc(OC)cc(-c2ccc3ncc4ccc(=O)n(-c5ccc(N6CCNCC6)c(C(F)(F)F)c5)c4c3c2)c1 | inactive
5 | COc1cc(C=CC(=O)CC(=O)C=Cc2ccc(O)c(OC)c2)ccc1O | inactive
6 | C[C@H](NC(=O)C(C#N)=Cc1cccc(Br)n1)c1ccccc1 | inactive
7 | C=C[C@@H]1CN2CCC1C[C@H]2[C@H](O)c1ccnc2ccc(OC)cc12 (stereo partly drawn) | inactive
8 | CN1CCc2c(c3ccccc3n2Cc2ccc(C(=O)NO)cc2)C1 | inactive
9 | Cn1cc(C=CC(=O)c2cccc(F)c2)cc1C=CC(=O)NO | inactive
10 | COc1ccc(CCC(=O)c2c(O)cc(O[C@@H]3O[C@H](CO)[C@@H](O)[C@H](O)[C@@H]3O[C@@H]3O[C@@H](C)[C@H](O)[C@@H](O)[C@@H]3O)cc2O)cc1O | inactive
11 | O=C(Nc1cc2cc[nH]c2cn1)c1ccccc1 | inactive
12 | CC(=O)O[C@]1(C(C)=O)CC[C@H]2[C@@H]3C=C(C)C4=CC(=O)CC[C@]4(C)[C@@H]3CC[C@@]21C | inactive
13 | C[C@]12CC[C@@H]3c4ccc(O)cc4CC[C@H]3[C@H]1CC[C@H]2O | inactive
